Experimental findings from PubChem BioAssay (NCI) are described below.

Experiment [1] in a line: NCI Yeast Anticancer Drug Screen. Data for the rad50 strain (AID 155).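 Note: 0% = growth of vehicle-only cultures of the same strain.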 The settings on record: S. cerevisiae rad50 strain growth inhibition; at 50.0 µM; stronger effect = higher value. Summed up: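 Vehicle-treated cultures provide the reference for the growth inhibition reported for compound-exposed, repair-deficient yeast.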
The nature of experiment [2]: NCI Yeast Anticancer Drug Screen. Data for the mec2-1 strain (AID 157). The conditions noted are these: S. cerevisiae mec2-1 strain, at 50.0 µM, stronger effect = higher value. Summed up: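 Each compound was tested on mec2-1 yeast, a strain altered in DNA damage repair or cell cycle control. Growth inhibition is reported relative to vehicle.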
The nature of experiment [3]: NCI Yeast Anticancer Drug Screen. Data for the sgs1 mgt1 strain (AID 161).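 Note: 0% = growth of cultures given vehicle only.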 The settings on record: S. cerevisiae sgs1 mgt1 strain, at 50.0 µM, stronger effect = higher value. Summed up:
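Inhibition of yeast growth, normalised to vehicle-treated controls, is reported for a strain bearing genetic alterations in DNA damage repair.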

Experiment [4] in a line: NCI Yeast Anticancer Drug Screen. Data for the cln2 rad14 strain (AID 165).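 Note: 0% = growth equal to vehicle treated cultures.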 The conditions noted are these: S. cerevisiae cln2 rad14 strain, at 50.0 µM, stronger effect = higher value. A digest of the protocol:
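Test compounds were added to cln2 rad14 yeast cultures; inhibition of growth was then determined by comparison with vehicle treatment.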

A short description of experiment [5]: NCI Yeast Anticancer Drug Screen. Data for the bub3 strain (AID 167). The settings on record: S. cerevisiae bub3 mutant strain, at 50.0 µM, stronger effect = higher value. Summed up:
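Mutant yeast screening strain plus compound; vehicle-treated cultures serve as the 0% inhibition reference.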

Experiment [6] is described as follows: NCI Yeast Anticancer Drug Screen. Data for the mlh1 rad18 strain (AID 175). The conditions noted are these: S. cerevisiae mlh1 rad18 strain growth inhibition; at 50.0 µM; stronger effect = higher value. A digest of the protocol: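 Inhibition values reflect reduced growth of mutant yeast versus vehicle-treated controls following compound exposure; the mutations affect DNA damage repair.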

About 79,000 compounds went through this panel and 15% of them were active in at least one assay; those are over-represented in the sample as a whole. A number with no mark means an inactive call. Calls of active or inactive are those of the source. Cut-off read from the data, not from the text of the source: active = growth inhibition above about 70%; inactive = the rest.

On to `O=C1OC(=O)C(=C(c2ccccc2)c2ccccc2)C1=C(c1ccccc1)c1ccccc1`, for which the growth inhibition in experiment [1] is 51.8%; in experiment [2], 64.1%; in experiment [3] it was 48.4%; in experiment [4] it was 43.5%; in experiment [5], 53.1%; in experiment [6], 76.8% (active).

With `OCC(CCl)(CCl)CCl`, the growth inhibition is 31% in experiment [1]; 18.1% in experiment [2]; 10.8% in experiment [3]; 7.45% in experiment [4]; 18.2% in experiment [5]; 41% in experiment [6].

Turning to `NNc1nnc(Cl)c2c1ncn2Cc1ccccc1`, the growth inhibition was -16.9% in experiment [1]; -7.45% in experiment [2]; 23.1% in experiment [3]; -21.4% in experiment [4]; 2.75% in experiment [5]; 20.6% in experiment [6].

As for `COc1ccc(C2N(C(C#N)c3ccccc3OC)CCCN2C(C#N)c2ccccc2OC)c(OC)c1` (configuration not stated), the growth inhibition in experiment [1] is 57.1%; in experiment [2] it was 18.3%; in experiment [3], 30.3%; in experiment [4], 25.4%; in experiment [5], -2.55%; in experiment [6] it was 42%.

Consider `Brc1ccccc1/C=N\N=C\c1ccccc1Br`, for which the growth inhibition in experiment [1] was 12.9%; in experiment [2], 2.5%; in experiment [3], 12.2%; in experiment [4], -5.25%; in experiment [5], -6.4%; in experiment [6] it was 5.35%.

In the case of `O=c1nc(-c2ccco2)sc(=O)[nH]1`, the growth inhibition in experiment [1] is -0.05%; in experiment [2] it was -5.6%; in experiment [3], -8.35%; in experiment [4], 13.2%; in experiment [5], -5.85%; in experiment [6], -3.4%.

With `COC(=O)c1cc(C(c2cc(C)c(O)c(C(=O)OC)c2)c2cc(C)c(O)c(C(=O)OC)c2)cc(C)c1O`, the growth inhibition in experiment [1] is -6.9%; in experiment [2], 10.6%; in experiment [3] it was -4.4%; in experiment [4] it was -6.2%; in experiment [5] it was -0.3%; in experiment [6], 3.9%.

In the case of `CN(C)c1nc2ccccn2c1C(=O)c1ccccc1`, the growth inhibition in experiment [1] is 4.85%; in experiment [2], -0.1%; in experiment [3], -12.8%; in experiment [4], -19.4%; in experiment [5], -0.6%; in experiment [6], -5.5%.

As for `CC(CO)CCC(O)C(C)(O)C1CCC2(O)C3=CC(=O)C4CC(O)C(O)CC4(C)C3CCC12C` (configuration not stated), the growth inhibition in experiment [1] is 4.05%; in experiment [2] it was -23.5%; in experiment [3], 10.2%; in experiment [4], 7.75%; in experiment [5], 17.8%; in experiment [6], -68.2%.

As for `COc1ccc(N(Cc2ccc(C)o2)C(=S)Nc2ccccc2)cc1`, the growth inhibition was -3.6% in experiment [1]; -5.4% in experiment [2]; 9.7% in experiment [3]; 8.9% in experiment [4]; 36% in experiment [5]; 7.05% in experiment [6].

On to `c1ccc(Sc2cccc3c(-c4ccccc4)c4cccc5c4c(c23)C[S+]5c2ccccc2)cc1` (configuration not stated), for which the growth inhibition is 98.5% (active) in experiment [1]; 99.1% (active) in experiment [2]; 99.2% (active) in experiment [3]; 98.5% (active) in experiment [4]; 98.6% (active) in experiment [5]; 98.8% (active) in experiment [6].

With `O=C(Nc1nc2ccccc2[nH]1)C(F)(F)F`, the growth inhibition in experiment [1] was -6.8%; in experiment [2], -13.4%; in experiment [3], -3.85%; in experiment [4], 5.55%; in experiment [5], -2.55%; in experiment [6], 20%.

As to `CN(C)c1ncnc2c1cnn2C1OC(CO)C(O)C1O` (configuration not stated), the growth inhibition in experiment [1] was 5.85%; in experiment [2] it was 14.2%; in experiment [3] it was 17.3%; in experiment [4], 15.2%; in experiment [5] it was 19.6%; in experiment [6], 30.7%.

For `O=C1NC(N2CCCCC2)=N/C1=C\c1ccco1`, the growth inhibition in experiment [1] is -11.8%; in experiment [2] it was 0.2%; in experiment [3], 8.35%; in experiment [4] it was 13.7%; in experiment [5], -5.65%; in experiment [6], -33.8%.

With `CC(=O)Nc1ccc(NC(=O)c2cccc3ccccc23)cc1`, the growth inhibition in experiment [1] was -5.1%; in experiment [2] it was 13%; in experiment [3], 13.8%; in experiment [4], -12.8%; in experiment [5] it was 35.4%; in experiment [6] it was 32.1%.

In the case of `C=C(C)C#CC1(O)C=C(OC)C(OC)=CC1=O` (configuration not stated), the growth inhibition in experiment [1] was -36.4%; in experiment [2], -12.7%; in experiment [3], -10.1%; in experiment [4], -61.9%; in experiment [5], -13.1%; in experiment [6], 7.35%.

With `CCCCC(CC)COC(=O)COc1ccc(C(C)c2ccc(OCC(=O)OCC(CC)CCCC)cc2)cc1` (configuration not stated), the growth inhibition in experiment [1] is -6.6%; in experiment [2], 10.5%; in experiment [3], 7.9%; in experiment [4] it was -3.55%; in experiment [5], 3.2%; in experiment [6] it was -38.2%.

`COCC(C)(c1cn(C)c2ccccc12)c1cn(C)c2ccccc12`: the growth inhibition was -2.5% in experiment [1]; -19.2% in experiment [2]; -11.4% in experiment [3]; -17.9% in experiment [4]; 5.05% in experiment [5]; -10.1% in experiment [6].

As for `CC(C)CC(CC(C)C)NCC(C)OC(=O)c1ccc(N(C)C)cc1` (configuration not stated), the growth inhibition was 57.5% in experiment [1]; -4.2% in experiment [2]; 20.2% in experiment [3]; -7.55% in experiment [4]; 2.6% in experiment [5]; 1.3% in experiment [6].

For `CC1=C(/C=C/C(C)=C\c2cc(C)cc(=O)o2)C(C)(C)CCC1`, the growth inhibition is 23.1% in experiment [1]; -1.5% in experiment [2]; 8.7% in experiment [3]; -26.6% in experiment [4]; 5.75% in experiment [5]; 16.9% in experiment [6].

For the molecule `c1ccc(-c2ccccc2NC2=NCCO2)cc1`, the growth inhibition was 6.55% in experiment [1]; -2.8% in experiment [2]; 2.2% in experiment [3]; -25.1% in experiment [4]; 11.4% in experiment [5]; 5.7% in experiment [6].

On to `CCOC(=O)/C=C/C(=O)OCC`, for which the growth inhibition in experiment [1] is -2.15%; in experiment [2] it was -0.2%; in experiment [3] it was -4.8%; in experiment [4] it was -2.55%; in experiment [5], 6.65%; in experiment [6], -2.65%.

Turning to `Cc1cc(N=Nc2ccc(C(=O)O)cc2)c(N)cc1N`, the growth inhibition was -34.5% in experiment [1]; -5.55% in experiment [2]; -7.1% in experiment [3]; -21.4% in experiment [4]; 9.7% in experiment [5]; -7.5% in experiment [6].

On to `N#C/C(=C\c1ccccc1Cl)C(N)=S`, for which the growth inhibition in experiment [1] was 10.6%; in experiment [2] it was 11.2%; in experiment [3], 1.15%; in experiment [4], 8%; in experiment [5], -27.4%; in experiment [6], 6.05%.

Take `C[C@@H]1CN(c2ccccc2)C[C@H](C)OS(=O)O1` (some centres not stated): the growth inhibition in experiment [1] was 2.65%; in experiment [2], -1.95%; in experiment [3], -12.8%; in experiment [4], -16.6%; in experiment [5], -6.95%; in experiment [6] it was -0.7%.

Consider `CNCC(C(=O)C(CNC)c1ccccc1)c1ccccc1` (configuration not stated), for which the growth inhibition was -1.15% in experiment [1]; -6.45% in experiment [2]; 11.4% in experiment [3]; 7.6% in experiment [4]; 4% in experiment [5]; 21.9% in experiment [6].

For the molecule `CCC(C)C1SCC(=O)N1c1nncs1` (configuration not stated), the growth inhibition in experiment [1] is 10.6%; in experiment [2], 7.45%; in experiment [3], 6.55%; in experiment [4] it was -4.6%; in experiment [5], 4.9%; in experiment [6], 16.4%.

As for `COC(=O)C1=C(C(=O)OC)SC(=C2C3=C(SC(C(=O)OC)=C(C(=O)OC)S3)c3ccccc32)S1`, the growth inhibition in experiment [1] is 31.1%; in experiment [2], -2.15%; in experiment [3], 21.9%; in experiment [4], 18.9%; in experiment [5] it was -4.6%; in experiment [6], 21.2%.

As for `NN(CC(=O)O)CC(=O)O`, the growth inhibition in experiment [1] is 18.8%; in experiment [2], -2.8%; in experiment [3], 2%; in experiment [4] it was 4.75%; in experiment [5], 29.1%; in experiment [6] it was 20.9%.

Regarding `COC(=O)C1(C(C)C(=O)c2ccc(Cl)cc2)NC(=S)NC(=O)C1C#N` (configuration not stated), the growth inhibition was 0.4% in experiment [1]; 6.05% in experiment [2]; -24.9% in experiment [3]; -0.8% in experiment [4]; -8.5% in experiment [5]; 12.7% in experiment [6].

Turning to `CC1C(c2ccccc2)=NN(C)c2ccccc21` (configuration not stated), the growth inhibition is 19.6% in experiment [1]; 0.6% in experiment [2]; 3.7% in experiment [3]; -28.1% in experiment [4]; 8.45% in experiment [5]; 21.8% in experiment [6].

For `Cn1cnc2c(=O)[nH]cnc21`, the growth inhibition in experiment [1] is 12.9%; in experiment [2], -12.7%; in experiment [3] it was -2.4%; in experiment [4] it was -4.8%; in experiment [5] it was 14.7%; in experiment [6], -8.5%.

Turning to `O=C(c1nc2ccc(Cl)cc2[nH]c1=O)C(O)c1ccco1` (configuration not stated), the growth inhibition in experiment [1] was -21.4%; in experiment [2], 3.2%; in experiment [3], -20.2%; in experiment [4] it was -1.4%; in experiment [5], -24.7%; in experiment [6] it was -13.2%.

For `Cc1cc2nc3c(C(OC4OC(CO)C(O)C(O)C4O)C(O)CO)nn(-c4ccccc4)c3nc2cc1C` (configuration not stated), the growth inhibition in experiment [1] is -23%; in experiment [2] it was -13.8%; in experiment [3], -35.1%; in experiment [4] it was 0.25%; in experiment [5], -26.9%; in experiment [6], 0.75%.

As for `Cc1cc(N(CCC#N)CCC#N)ccc1/C=C(\NC(=O)/C=C/c1ccccc1)C(N)=O`, the growth inhibition in experiment [1] is 3.15%; in experiment [2], -7.85%; in experiment [3] it was 15.1%; in experiment [4], -10.6%; in experiment [5], -33.1%; in experiment [6], -15.8%.

Consider `COc1ccc(-c2cc3c(c4cc(OC)ccc24)C(=O)OC3=O)cc1`, for which the growth inhibition in experiment [1] was -29.1%; in experiment [2], -5.1%; in experiment [3], 20.6%; in experiment [4], 1%; in experiment [5] it was 4.4%; in experiment [6], -15.1%.

On to `CC(COc1ccccc1)OC(=O)CCl` (configuration not stated), for which the growth inhibition in experiment [1] was 0.75%; in experiment [2], 5.6%; in experiment [3], -6.65%; in experiment [4], -16.9%; in experiment [5], -16.5%; in experiment [6], 27.6%.
